Test results published in PubChem BioAssay AID1851 (National Center for Advancing Translational Sciences (NCATS), 2009).
Where “and” joins values, the source holds several entries; their conditions need not be identical. Equal entries are not always repeated. The campaign covered roughly 16,000 compounds. About 5,700 (36%) were called active. Roughly 24% stayed inconclusive and do not appear here. This is one part of the list. Values without a mark were called inactive. Calls come from the whole dose curve; as a rule, active = well fitted curve in the direction sought with a large enough effect; inconclusive = small, poorly fitted or top-dose-only effect, or effect the other way; inactive = no such curve, though single readings can be large or run the other way.

Each compound was assayed against Cytochrome P450 1A2 (Homo sapiens) (UniProt P05177) (assay: Cytochrome panel assay with activity outcomes). Details: recombinant CYP, pro-luciferin dealkylation, luminescence, p450-cyp1a2; series mostly up to 57.1 µM.
% is set by controls: 0 for no effect and ±100 for the full control effect.

Cytochrome P450 1A2 (Homo sapiens), sequence (P05177 whole entry, looked up): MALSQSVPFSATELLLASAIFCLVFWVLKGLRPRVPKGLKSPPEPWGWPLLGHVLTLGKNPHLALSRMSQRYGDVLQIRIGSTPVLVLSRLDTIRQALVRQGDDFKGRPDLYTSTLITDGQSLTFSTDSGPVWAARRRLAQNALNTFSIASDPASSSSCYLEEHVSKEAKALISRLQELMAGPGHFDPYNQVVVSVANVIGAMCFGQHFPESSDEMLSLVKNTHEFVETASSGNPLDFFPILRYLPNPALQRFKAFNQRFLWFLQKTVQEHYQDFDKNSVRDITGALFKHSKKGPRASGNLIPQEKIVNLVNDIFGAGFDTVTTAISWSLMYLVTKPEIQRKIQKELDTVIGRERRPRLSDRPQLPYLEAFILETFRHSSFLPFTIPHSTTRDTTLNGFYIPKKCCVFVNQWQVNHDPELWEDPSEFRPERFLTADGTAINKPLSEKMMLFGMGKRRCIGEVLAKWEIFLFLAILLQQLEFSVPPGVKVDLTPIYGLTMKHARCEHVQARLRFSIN

| Structure (SMILES) | AC50 | activity, negative = inhibition |
| --- | --- | --- |
| Cc1ccc(S(=O)(=O)NC(CC(C)C)C(=O)Oc2ccc3c4c(c(=O)oc3c2)CCC4)cc1 (stereo not drawn) | 3.98 µM (active) |  |
| CO[C@]1(NC(=O)CSCC#N)C(=O)N2C(C(=O)O)=C(CSc3nnnn3C)CS[C@H]21 | inactive |  |
| CC(=O)OC[C@@H]1O[C@H](C/C=N\O[C@@H](C)CN2CCCCc3nc(C)c(C)cc32)C=C[C@@H]1OC(C)=O |  | -2.17% [at 11.4 µM] |
| O=Nc1c(O)n(Cc2ccc(Cl)cc2)c2ccccc12 | 14.1 µM (active) |  |
| CCN1C(=O)[C@H]2[C@@H]3[C@H](O)[C@H](O)CC(=O)[C@H]3CC[C@H]2C1=O |  | -11.3% [at 11.4 µM] and -4.71% [at 11.4 µM] |
| CC(C)C(=O)N[C@H]1CCCN1C(=O)/C=C\c1ccccc1 |  | 1.37% [at 11.4 µM] |
| COc1ccc(CONS(=O)(=O)c2ccc(NC(C)=O)cc2)cc1Cl | 14.1 µM (active) |  |
| Cc1ccc(S(=O)(=O)N[C@H]2COC(=O)[C@H](C)COC(=O)[C@H](C)NC(=O)C/C=C\[C@H]2C)cc1 |  | 4.67% [at 11.4 µM] |
| CCNc1ncc2nc(C)c(=O)n(Cc3cccc(OC)c3)c2n1 | 3.16 µM (active) |  |
| Cc1nc2c3cnn(-c4ccc(C)c(C)c4)c3ncn2n1 | 8.91 µM (active) |  |
| Cc1ccccc1C(=O)NNC(=O)c1ccc(F)cc1 | inactive |  |
| Cc1cc(C(F)(F)F)n2nc(-c3cnn(C)c3C(F)(F)F)cc2n1 | 1.12 µM (active) |  |
| Fc1ccc(SCCc2ccncc2)cc1 | 0.562 µM (active) |  |
| CC(=O)NCCNc1ncnc2ccc(-c3c(C)noc3C)cc12 | 15.8 µM (active) |  |
| O=S(=O)(c1ccccc1)N1CCC[C@@]2(CCN(c3ccncc3)C2)C1 | inactive |  |
| CC(=O)OC[C@@H]1O[C@@H](O/N=C2/C[C@@H](O)[C@@H](O)[C@@H]3[C@@H]4C(=O)N(Cc5ccccc5)C(=O)[C@H]4CC[C@H]23)[C@H](OC(C)=O)[C@H](OC(C)=O)[C@@H]1OC(C)=O |  | -1.74% [at 11.4 µM] |
| Cc1ccc(O)c(C(=O)c2cc(C#N)c(=O)n(-c3c(C)n(C)n(-c4ccccc4)c3=O)c2)c1 | inactive |  |
| O=C1C[C@@H](O)[C@@H](O)[C@H]2[C@@H]3C(=O)N(Cc4ccccc4)C(=O)[C@@H]3CC[C@H]12 |  | 7.93% [at 11.4 µM] and -5.24% [at 11.4 µM] |
| Cc1cccc(NC(=O)CSc2nnnn2C)n1 | 14.1 µM (active) |  |
| CN(C)c1ccc(-c2ccc3ncnc(NC4CC4)c3c2)cc1 | 0.2 µM (active) |  |
| CCOC(=O)C(C)(C)[C@H](O)C(C)C |  | -1.66% [at 11.4 µM] |
| N=C(N)SCCc1cnc[nH]1 | inactive |  |
| c1ccn(-c2ccc(N3CCOCC3)cc2)c1 | 0.251 µM (active) |  |
| CC(C)NCCOCCSc1ccc(Cl)cc1 | 5.01 µM (active) |  |

| Structure (SMILES) | AC50 | activity, negative = inhibition |
| --- | --- | --- |
| c1ccc2sc(N3CCN(Cc4ccc5c(c4)OCO5)CC3)nc2c1 | 1 µM (active) |  |
| O=C1C(Cl)=C(Nc2ccc(S(=O)(=O)Nc3ccccn3)cc2)C(=O)c2ccccc21 | 3.16 µM (active) |  |
| C=CCNCCOCCOc1ccc(C)cc1[N+](=O)[O-] | 0.794 µM (active) |  |
| O=C(c1cccc(F)c1)N1CCC2(CCN(Cc3cc(C(F)(F)F)cc(C(F)(F)F)c3)CC2)CC1 | inactive |  |
| COc1ccc2[nH]cc(CCNc3ccnc(-c4c(C)noc4C)n3)c2c1 | 2 µM (active) |  |
| COc1cc(/C=C/C(=O)N2CCN(CC(O)COc3ccccc3)CC2)cc(OC)c1OC (stereo not drawn) | inactive |  |
| Cc1ccc(Nc2c([N+](=O)[O-])ccc3c2=NC2(CCCCC2)N=3)cc1 | 15.8 µM (active) |  |
| CN(Cc1ccco1)c1ncnc2ccc(-c3ccoc3)cc12 | 2.51 µM (active) |  |
| O=C(NCc1ccco1)C(c1ccccc1)N(C(=O)Cc1cccs1)c1ccccc1F (stereo not drawn) | inactive |  |
| CCOC(=O)c1oc2ccccc2c1NC(=O)c1ccc2c(c1)OCO2 | 1 µM (active) |  |
| COc1ccccc1-c1nc(N2CCN(C)CC2)c2ccccc2n1 | 12.6 µM (active) |  |
| CCC1CC(CSc2ncn[nH]2)OC1=O (stereo not drawn) | inactive |  |
| CN1CCN(c2ncc3nc(-c4ccc(Cl)cc4)c(=O)n(Cc4cccs4)c3n2)CC1 | 10 µM (active) |  |
| CN(CCO)c1cc(Sc2nc3ccccc3s2)c2nonc2c1[N+](=O)[O-] | 14.1 µM (active) |  |
| CC(C)c1cc(C(F)(F)F)nc(NNc2nc(C(C)C)cc(C(F)(F)F)n2)n1 |  | -41.5% [at 11.4 µM] |
| CN(C)c1ccc(-c2nc(NC3CCNCC3)c3ccccc3n2)cc1 | 15.8 µM (active) |  |
| Oc1ccc([C@@H]2CNCCc3c2cc(O)c(O)c3Cl)cc1 | inactive |  |
| CCCC(=O)Nc1nnc(CCN2CCCCC2)s1 | inactive |  |
| Cn1c(=O)c2c(nc(Cl)n2Cc2ccc(Cl)c(Cl)c2)n(C)c1=O | 12.6 µM (active) |  |
| CCn1c(=O)c2c(nc3n2CCS3)n(C)c1=O | inactive |  |
| COC(=O)Cn1cc(/C=N/NC(=O)c2ccc(C#N)cc2F)c2ccccc21 | 3.55 µM (active) |  |
| COC(=O)C1=C(C)NC(=O)NC1c1ccsc1 (stereo not drawn) | inactive |  |
| COc1cccc(-c2cc(NCc3cccnc3)ncn2)c1 | 0.631 µM (active) |  |
| COc1ccc(C(=O)N2CCC3(CCCN(C)C3)CC2)cc1 | inactive |  |
